Experimental findings from PubChem BioAssay AID1259417 (TB Discovery Research, Infectious Disease Research Institute, 2018) are described below.

The nature of this test: M. tuberculosis growth inhibition, HTS (AID 1259417).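 Note: bacteria grown with compound for 5 days at 37 °C.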 Conditions: stronger effect = higher value, concentration not given here.
[1] abbreviates: M. tuberculosis DsRed fluorescence growth inhibition.
The mark [2] stands for this setting: M. tuberculosis growth inhibition.

Out of some 1,100 compounds screened, about 760 (69%) were called active. The rule behind the calls is not given here. The set was probably picked from earlier hits. The list shows a part of the results.

By inhibition is commonly meant the relative decrease from the control value, in per cent. With `O=C(CSc1nnc(Cc2ccccc2)o1)NCCc1ccccc1`, the inhibition runs as follows: under setting [1], 63.5% (active); under setting [2], 42%.

With `Cc1cc2ncn(CCOc3ccc(Cl)cc3)c2cc1C`, the inhibition is, setting by setting: under setting [1], 88.3% (active); under setting [2], 95.9%.

In the case of `CCOC(=O)c1c(-c2ccc(C)o2)csc1NC(=S)NC(=O)N(C)C`, the inhibition reads like this: under setting [1], 2.65% (inactive); under setting [2], -1.32%.

`O=C(c1cccs1)N(CCCn1ccnc1)c1nc2c(Cl)cccc2s1`: the inhibition reads like this: under setting [1], 91.1% (active); under setting [2], 98.4%.

In the case of `CCOC(=O)CSc1nc2c(c(-c3ccc(C)o3)c1C#N)CCCC2`, the inhibition is 21.7% (inactive) under setting [1] and 28.1% under setting [2].

Turning to `O=C(Nc1nnc(-c2cc(Cl)ccc2Cl)o1)c1ccc(Cl)cc1Cl`, the inhibition under setting [1] was 11.8% (inactive) and the inhibition under setting [2] is 9.57%.

For `CCN(CC)c1ccc(NC(=O)c2cnccn2)cc1`, the inhibition by setting is: under setting [1], 92.1% (active); under setting [2], 96.5%.

With `CCCc1cc(-c2nc(-c3ccc(Br)cc3)cs2)ccn1`, the inhibition under setting [1] is 98.5% (active) and the inhibition under setting [2] was found to be 100%.

In the case of `Cc1ccc(Nc2nc(N3CCN(C)CC3)nc(N)c2[N+](=O)[O-])cc1C`, the inhibition by setting is: under setting [1], 61.4% (active); under setting [2], 61.7%.

For the compound `COc1cccc(C=NNc2nc(=O)[nH]nc2C)c1O`, the inhibition is 91.7% (active) under setting [1] and 94.9% under setting [2].

As to `COC(=O)COc1ccc(-c2ccccc2)cc1`, the inhibition by setting is: under setting [1], 48.7% (active); under setting [2], 85.1%.

For the compound `CCC(=Cc1sc2ccc(OC)cc2[n+]1CCO)C=C1Sc2ccc(OC)cc2N1CCO`, the inhibition runs as follows: under setting [1], 9.54% (inactive); under setting [2], 21%.
